aSyn 5UTR act – Activators working through SNCA 5'UTR binding (MLPCN); AID 1814; 300,000 tested, 7.1% active; alpha-synuclein 5'UTR reporter, activators screen; activity score, % (tested at 7.5 µM), hits read low; in the data active = activity score below about -60%
A number is an active result; 0 = inactive; + = active, no number. The list is a sample of the results.

SMILES	aSyn 5UTR act
O=C(/C=C/c1nc2ccccc2s1)N1CCCCCC1	-107
O=C(N/N=C/C=C/c1ccco1)c1ccccc1Cl	-107
NS(=O)(=O)c1ccc(C(=O)Nc2ccc(-c3nc4cccnc4s3)cc2)cc1	-120.8
CCC(C)(C)NC(=O)/C=C/c1cnc2ccccc2n1	-121.6
CC(C)Oc1ccc(C(=O)Nc2nc3ccccc3[nH]2)cc1	0
CC(=O)Nc1ccc2oc(-c3cc(F)c(F)cc3Cl)nc2c1	0
COc1ccccc1NS(=O)(=O)c1cccc(NC(=O)c2cc3ccccc3oc2=O)c1	-114
Cc1ccccc1OCC(=O)NC1=NCCS1	-77.2
Clc1ccc(/C=N/Nc2nnc(-c3ncc[nH]3)c3ccccc23)cc1	-169
COc1ccc(-c2noc(-c3ccoc3C)n2)cc1	-142.9
Cc1nn(-c2ccccc2)c(Cl)c1/C=N/NC(=O)c1ccc(NS(=O)(=O)c2cccs2)cc1	-109.5
CCC(=O)NC(c1ccc(OC)cc1)c1cc(Cl)c2cccnc2c1O (configuration not stated)	0
CN(C)C(=S)Nc1ccc2ccccc2c1	-66.6
CCC(=NCc1ccccc1)c1c(C(F)(F)F)[nH]n(-c2nc3ccccc3s2)c1=O	-111
Cc1ccc(NC(=O)c2ccc(OC(=O)COc3ccc(Cl)cc3C)cc2)cc1	-79.5
CC(=O)Nc1ccc(N=Cc2ccc(OCc3ccccc3)cc2)cc1	-129.5
COc1ccc(-c2noc(-c3ccoc3C)n2)cc1OC	-131.8
Cn1cccc1C(=O)NCCc1ccc(Cl)cc1	-162
COc1cccc2sc3ccc(C#CC4(O)CCCCC4)cc3c(=O)c12	-191
c1ccn2cc(-c3ccc4c(c3)OCCO4)nc2c1	0
CC(=O)Nc1ccc2nc3ccccc3nc2c1	-82.0
Cc1occc1-c1nnc(SCC(=O)Nc2nc(C(C)(C)C)cs2)o1	-111
CCOC(=O)c1ccc(CSc2nnc(-c3ccncc3)n2N)cc1	-63
O=C(Cc1ccccc1)NNC(=S)NC(=O)c1cccs1	0
O=C(Cc1cccs1)N/N=C/C=C\c1ccco1	-78
SMILES	aSyn 5UTR act
Cc1ccc(NCCC(=O)c2cccs2)cc1C	-187
Cc1cc(=O)[nH]c(S/C=C/c2ccccc2)n1	-78.2
COc1cccc(-c2nnc(SCc3ccc(C#N)cc3)n2Cc2ccco2)c1	0
CCCc1cc(C(=O)NCCc2ccccc2)no1	-91.2
Cc1ccc(NC(=S)NCCCN2CCOCC2)cc1	-63
COc1ccc(COc2ccc3c(C)cc(=O)oc3c2)cc1	-131.2
Nc1cccc(-c2nc3ccccc3[nH]2)c1	-170
Cc1ccc2nc(-c3ccc(NC(=O)c4ccco4)cc3)[nH]c2c1	-163
COc1ccc(/C(C#N)=C/c2ccccn2)cc1	-172
CCC(C)NC(=O)c1cc(-c2ccccc2O)on1 (configuration not stated)	-82.9
O=C(Nc1nc2ccccc2s1)c1cc2c(s1)-c1ccccc1OC2	-176.9
COc1cc(/C=N/n2cnnc2)ccc1OS(=O)(=O)c1ccccc1[N+](=O)[O-]	-177.8
CCn1c(O)c(N=NC(=O)c2cccs2)c2ccccc21	-67
Cc1ccc(NC(=O)c2ccc(OC(=O)COc3cccc(Cl)c3)cc2)cc1	-129.6
CC(=O)c1cccc(NC(=O)c2ccc3c(Cl)c4c(nc3c2)CCCC4)c1	-83
Cc1ccc(C(=O)c2oc3ccc(Cl)cc3c2NC(=O)CN2CCN(C)CC2)cc1	-108
CC1CCC(NC(=O)CCNC(=O)c2ccc(Br)cc2)CC1 (configuration not stated)	-70.6
S=c1[nH]c(-c2ccc(Cl)cc2)cs1	-75.8
CC(C)C1COC(c2cccc3ccccc23)=N1 (configuration not stated)	-115.2
CCCCN1CCc2c([nH]c3c(C)cccc23)C1=O	-150
C=CCn1c(=O)c(C(=O)Nc2ccc(C)cc2)c(O)c2ccccc21	-76
CC(C)CCNC(=O)c1ccc(Cl)c(N)c1	-81.3
C=C1C(=O)C=C2CN(C(=O)c3ccccc3)[C@@](Cc3ccc(F)cc3)(C(=O)OC)[C@@H]12	0
O=C(O)/C=C/C(=O)c1ccc2c(c1)CCc1ccccc1-2	-111
O=C(NCc1ccncc1)C(=O)N/N=C/c1ccc(OCc2ccccc2)cc1	-93
SMILES	aSyn 5UTR act
Cc1ccc(Cn2nc(C)c(NC(=O)c3cc(-c4ccc5c(c4)OCO5)on3)c2C)cc1	0
O=C(CSC(=S)N1CCSCC1)c1ccccc1	-94
CCN(CC)c1ccc(C(=O)NNC(=O)c2cccn2C)cc1	-114.6
C/C(CC(=O)Nc1ccc2c(c1)OCCO2)=N\NC(=O)c1ccccn1	-143
Cc1cc(OCC(=O)NC(C)(C)C)ccc1Cl	-93
O=C(NC(=S)NCC1CCCO1)c1ccc(Cl)cc1 (configuration not stated)	-106.1
CCOC(=O)c1sc(NC(=O)CNCc2ccccn2)c(C(=O)OCC)c1C	0
Cc1ccc(C(=O)Nc2sc3c(c2C#N)CCCCC3)cc1C	-191
Cc1nc2ccc(CN(C)c3ccc(C(=O)N[C@@H](CCC(=O)O)C(=O)O)s3)cc2c(=O)[nH]1	0
COc1ccc2oc(C(=O)NC3CCCCC3)c(C)c2c1	-99
CC(C)Cn1c(/C=C/c2ccccc2)nc2ccccc21	-114.2
CCc1ccc(/C=N/NC(=O)c2c[nH]c3ccccc23)s1	-132
CCOC(=O)N/N=C/C=C/c1ccccc1[N+](=O)[O-]	-75
Cc1ccc(NC(=O)c2ccc(N/N=C/c3cccc(O)c3)c([N+](=O)[O-])c2)cc1	0
CCOc1cc(/C=C2\CN(CC)C/C(=C\c3ccc(O)c(OCC)c3)C2=O)ccc1O	0
O=C(NCc1ccco1)c1cc(-c2ccc(Cl)cc2)on1	-130
CCN(CC)c1ccc(NC(=O)c2cccnc2)cc1	-67
C/C(=N\Nc1ccc(Cl)c(C(=O)O)c1)c1ccc2c(c1)OCO2	-72.6
CC(CC(=O)c1cccs1)CC(=O)c1cccs1	-144
COc1ccc(/C=C/c2noc(-c3ccccc3O)n2)cc1	-93.5
Cc1ccc(-c2nc3nc4ccccc4nc3n2Cc2ccco2)cc1	-124.5
O=C(NCCC1=CCCCC1)c1ccc(Br)o1	-83
Cc1cccc(C(=O)NCC(=O)OCC(=O)c2cc(C)n(CC3CCCO3)c2C)c1 (configuration not stated)	-101.8
O=C(Nc1ccc(N2CCCC2)cc1)C(Cl)c1ccccc1 (configuration not stated)	-108
COc1ccc(CCCC(=O)N/N=C/c2cccc(OC)c2O)cc1C	0
SMILES	aSyn 5UTR act
Clc1ccc(SCc2cn3ccsc3n2)cc1	-236.1
CC(=O)c1ccc(NS(=O)(=O)c2c(C)cc(C)cc2C)cc1	-102
N#Cc1cc(-c2ccccc2)nn1-c1ccccc1	-67.5
Cn1c(NC(=O)CCc2ccccc2)cc(=O)n(C)c1=O	-186
c1ccc(COc2ccc(OCCOCCn3cncn3)cc2)cc1	-117.5
CCOC(=O)Nc1ccc(NC(=O)c2ccccc2F)cc1	-149
O=S(=O)(c1ccc(Cl)cc1)c1snnc1-c1ccccc1	0
CCOc1ccc(NC(=O)c2ccc3snnc3c2)cc1	-120
COC(=O)Cc1ccc(NC(=O)c2ccc(C(C)(C)C)cc2)cc1	0
COc1cc(/C=C/C(=O)NC(C)(C)C)ccc1OCc1ccccc1	0
COc1ccccc1CN1CC(C(=O)NCc2c(F)ccc(C)c2F)CCC1=O (configuration not stated)	-72
COc1cc(/C=C/c2noc(-c3ccccc3O)n2)cc(OC)c1OC	-145.6
O=C(COC(=O)C1CC1)Nc1ccc(N=Nc2ccccc2)cc1	-119
COc1cccc(-c2cc(C(=O)NCc3ccco3)no2)c1	-97
Fc1ccccc1CSc1nnnn1-c1ccc2c(c1)OCO2	-65

Screening results from PubChem.
